Out of some 5,500 compounds screened, about 2,000 (36%) were called active. Inconclusive results (about 18%) are left out. No stated cut-off is given here; in the data, active means normalized growth mostly below about 0.91 (no sharp cut-off); inconclusive means no clear call, values can overlap the other calls; inactive means mostly above about 0.92. Some of the results follow.
Test: chemical genetic growth profiling, strain panel (AID 1159580);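 further: tested at 20 µM; growth read once vehicle control cultures reached saturation at 30 °C; 1 = growth at the plate median or of vehicle wells; lower values mean less growth of the strain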
Settings: growth OD

Measured: normalized growth

COc1ccccc1NC(=S)NCCC(=O)O
inactive: S. cerevisiae deletion strains, locus YAL013W, strain DEP1, active compounds read low 1.01 | S. cerevisiae deletion strains, locus YBR229C, strain ROT2, active compounds read low 1 | S. cerevisiae deletion strains, locus YCL061C, strain MRC1, active compounds read low 1 | S. cerevisiae deletion strains, locus YDL101C, strain DUN1, active compounds read low 0.985 | S. cerevisiae deletion strains, locus YDR150W, strain NUM1, active compounds read low 0.955 | S. cerevisiae deletion strains, locus YEL061C, strain CIN8, active compounds read low 0.991 | S. cerevisiae deletion strains, locus YGR078C, strain PAC10, active compounds read low 0.995 | S. cerevisiae deletion strains, locus YHR030C, strain SLT2, active compounds read low 1.03 | S. cerevisiae deletion strains, locus YHR087W, strain rtc3, active compounds read low 0.986 | S. cerevisiae deletion strains, locus YJL187C, strain SWE1, active compounds read low 1.01 | S. cerevisiae deletion strains, locus YJR075W, strain HOC1, active compounds read low 1.03 | S. cerevisiae deletion strains, locus YLR039C, strain RIC1, active compounds read low 1.03 | S. cerevisiae deletion strains, locus YLR058C, strain SHM2 (second series), active compounds read low 1.01 | S. cerevisiae deletion strains, locus YLR085C, strain ARP6, active compounds read low 1.03 | S. cerevisiae deletion strains, locus YLR262C, strain YPT6, active compounds read low 1.02 | S. cerevisiae deletion strains, locus YML094W, strain GIM5, active compounds read low 0.963 | S. cerevisiae deletion strains, locus YMR219W, strain ESC1, active compounds read low 1.01 | S. cerevisiae deletion strains, locus YMR263W, strain SAP30, active compounds read low 0.989 | S. cerevisiae deletion strains, locus YNL153C, strain GIM3, active compounds read low 0.996 | S. cerevisiae deletion strains, locus YNL298W, strain CLA4 (second series), active compounds read low 1.02 | S. cerevisiae deletion strains, locus YNL322C, strain KRE1, active compounds read low 0.999 | S. cerevisiae deletion strains, locus YNR030W, strain Alg12, active compounds read low 1.01 | S. cerevisiae deletion strains, locus YPL055C, strain LGE1, active compounds read low 0.919 | S. cerevisiae deletion strains, locus YPL241C, strain CIN2, active compounds read low 1.07 | S. cerevisiae deletion strains, locus YPR135W, strain CTF4, active compounds read low 0.984 | S. cerevisiae strains, strain wild type, active compounds read low 1.01

Reference: PubChem BioAssay AID1159580 (chemical genetic matrix, 2015)
